PubChem BioAssay (NCATS)
Results filed as inconclusive are left out. Entries that show only a call come without a potency. The source made the active and inactive calls. The call rests on the fitted dose curve; in most records, active means well fitted cell-killing curve with a large enough effect; inconclusive means small, poorly fitted or top-dose-only effect; inactive means flat fitted curve, though single readings scatter. Residues, ends and D or L forms follow the SMILES beside them. *: point of attachment. Cbz = O=C(OCc1ccccc1)*
Potency means the concentration at half of the fitted maximal effect.

Experiment: qHTS of pediatric cancer cell lines to identify multiple opportunities for drug repurposing: Primary screen for U-2 OS cells (AID 1347096); further: nearly all actives have a fitted effect of over 50% in size
Conditions: U-2 OS viability, CellTiter-Glo luminescence, 48 h; series mostly up to 46 µM
Excerpt: Drug repurposing or repositioning has been offered as a strategy for drug development in oncology programs. This approach has special potential for childhood cancers and other rare or orphan diseases, where the expected return on new drug development has been a disincentive to pharmaceuticals.
In this project we exploit the poly-pharmacology of drugs to discover new indications via phenotypic screening of a panel of 19 well-characterized cell lines derived from solid tumors seen in children and adolescents. The goal is to identify approved drugs with previously unrecognized anticancer properties that has the potential to reveal new mechanisms and biological processes involved in carcinogenesis or drug resistance. We employed a titration-based paradigm (quantitative high-throughput screening or qHTS), where all compounds were tested at multiple concentrations for their effect on cell viability. Concentration-response curves (CRCs) were derived directly from the primary screen, and both potency and efficacy values were used to identify compounds with robust bioactivity profiles. We screened the NIH Chemical Genomics Center (NCGC) Pharmaceutical Collection (NPC) and Mechanism Interrogation Plate (MIPE) small molecule collections of approved and investigational compounds against these cell lines; and measured metabolically active cells after 48 hours of compound treatment as a proxy for cell viability.
Assay Submitter: Nathalia J. Martinez, National Center for Advancing Translational Sciences, National Institutes of Health, Rockville, MD, USA; email: natalia.martinez@nih.gov
[1] Shen, M et al. Quantitative high-throughput phenotypic screening of pediatric cancer cell lines identifies multiple opportunities for drug repurposing. Oncotarget 2017 Dec 19;9(4):4758-4772. PMID 29435139.
The cells were obtained from University of North Carolina (UNC), Pediatric Preclinical Testing Program (PPT), and Coriell Institute (CI).
qHTS cell viability assay:
Cells were assayed in growth media at a density of 500-1,000 cells/well. Five microliters of cells were dispensed into 1,536-well, white, solid-bottom, TC-treated plates (Greiner Bio One) using a multidrop dispenser and incubated at 37 degrees C, 5% CO2, under a humidified atmosphere for 5 hours. Twenty-three nanoliters of compounds and controls (neutral control DMSO or positive control bortezomib at final concentration of 2.3 µM) were subsequently transferred by Kalypsys pintool. For primary screens, the MIPE collection was tested at 11-point dilutions (final concentrations range from 0.78 nM to 46 µM) and the NPC collection at 8-point dilutions (final concentrations range from 0.59 nM to 46 µM). Compounds tested in follow-up screens were assayed at 11-point dilutions. Cells were incubated for 48 hours, followed by addition of 3 µL of CellTiter-Glo (Promega). After a 15 min incubation at room temperature, samples were analyzed for luminescence intensity using a ViewLux High-throughput CCD imager equipped with clear filters.
For `CC(Oc1ccc(O)cc1)(P(=O)(O)O)P(=O)(O)O`, the Potency was “inactive”.
For `O=C1CSC(=O)N1C(CCc1ccncc1)COc1ccc(-c2cccc([N+](=O)[O-])c2)cc1` (stereo not given), the Potency was “inactive”.
For `COc1cc(N2CCC(C(N)=O)CC2)ccc1Nc1nc(N)c(Cl)c(Nc2ccccc2S(=O)(=O)C(C)C)n1`, the Potency was “inactive”.
In the case of `O=C(O)c1ccc(Nc2ncc3c(n2)-c2ccc(Cl)cc2C(c2c(F)cccc2F)=NC3)cc1`, the Potency is reported as “inactive”.
With `CC(=O)N[C@@H]1[C@H](O[C@@H]2c3ccc(c(Cl)c3)Oc3cc4cc(c3O[C@H]3O[C@H](CO)[C@@H](O)[C@H](O)[C@H]3NC(=O)CCCCCCCC(C)C)Oc3ccc(cc3Cl)C[C@H]3NC(=O)[C@H](N)c5ccc(O)c(c5)Oc5cc(O)cc(c5)[C@H](NC3=O)C(=O)N[C@H]4C(=O)N[C@H]3C(=O)N[C@@H]2C(=O)N[C@@H](C(=O)O)c2cc(O)cc(O[C@H]4O[C@H](CO)[C@@H](O)[C@H](O)[C@H]4O)c2-c2cc3ccc2O)O[C@H](CO)[C@@H](O)[C@@H]1O` the Potency was “inactive”.
In the case of `Cc1coc2c1C(=O)C(=O)c1c-2ccc2c(C)cccc12`, the Potency is reported as “inactive”.
With `N#Cc1c(C2CCNCC2)cc(-c2c(O)cccc2OCC2CC2)nc1N` the Potency was “inactive”.
For `CN[C@@H]1C[C@H]2O[C@@](C)([C@H]1OC)n1c3ccccc3c3c4c(c5c6ccccc6n2c5c31)C(=O)N[C@H]4O`, the Potency was 2960 nM (active).
In the case of `C[C@H](NC(=O)Cc1cc(F)cc(F)c1)C(=O)N[C@H](C(=O)OC(C)(C)C)c1ccccc1`, the Potency is reported as “inactive”.
With `C=C[C@@H]1CN2CCC1C[C@H]2[C@H](O)c1ccnc2ccc(OC)cc12` (stereo not given in full) the Potency was “inactive”.
In the case of `COC1=C(OC)C(=O)C(CC=C(C)CCC=C(C)CCC=C(C)CCC=C(C)CCC=C(C)CCC=C(C)CCC=C(C)CCC=C(C)CCC=C(C)CCC=C(C)C)=C(C)C1=O`, the Potency is reported as “inactive”.
With `CC(C)C[C@@H](C=O)NC(=O)[C@H](CC(C)C)NC(=O)[C@H](CC(C)C)NC(=O)OCc1ccccc1` (Cbz-Leu-Leu-Leu-aldehyde) the Potency was 935 nM (active).
For `CN[C@H]1[C@@H](O)[C@@H]2O[C@@H]3O[C@H](C)CC(=O)[C@]3(O)O[C@@H]2[C@@H](NC)[C@H]1O`, the Potency was 2960 nM (active).
With `Cc1ccc([N+](=O)[O-])cc1S(=O)(=O)N(C)N=Cc1cnc2ccc(Br)cn12` the Potency was 118 nM (active).
With `Cc1cc(Nc2ncc3c(n2)N(C)C(=O)N(c2cc(NC(=O)c4cccc(C(F)(F)F)c4)ccc2C)C3)n(C)n1` the Potency was 935 nM (active).
With `C[N+](C)([O-])CCNc1ccc(NCC[N+](C)(C)[O-])c2c1C(=O)c1c(O)ccc(O)c1C2=O` the Potency was “inactive”.
With `C[C@@H]1[C@H](C)CC[C@]2(C(=O)O)CC[C@]3(C)C(=CC[C@@H]4[C@@]5(C)C[C@@H](O)[C@H](O)[C@@](C)(CO)[C@H]5CC[C@]43C)[C@@H]12` the Potency was “inactive”.
In the case of `NC[C@H]1O[C@H](O[C@H]2[C@@H](O)[C@@H](O[C@H]3O[C@H](CO)[C@@H](O)[C@H](N)[C@@H]3O)[C@H](N)C[C@@H]2N)[C@H](N)C[C@H]1O`, the Potency is reported as “inactive”.
With `C=CC(=O)Nc1ccc2ncnc(Nc3ccc(OCc4cccc(F)c4)c(Cl)c3)c2c1` the Potency was 5900 nM (active).
With `Nc1cccc2c1C(=O)N(C1CCC(=O)NC1=O)C2=O` (stereo not given) the Potency was “inactive”.
With `N#CC(=C(O)c1ccc(Cl)cc1Cl)c1nc2cc(Cl)ccc2c(=O)[nH]1` the Potency was “inactive”.
In the case of `O=C1c2cccc(O)c2C(=O)c2c(O)cc(CO)cc21`, the Potency is reported as “inactive”.
With `O=C(CN1C(=O)C2(CCCC2)NC[C@H]1c1cc(F)cc(F)c1)Nc1ccc2c(c1)C[C@@]1(C2)C(=O)Nc2ncccc21` the Potency was “inactive”.
In the case of `N#Cc1ccc(COC[C@H]2O[C@@H](n3c(NCc4ccc(Cl)c(Cl)c4)nc4c(N)ncnc43)[C@@H](O)[C@@H]2O)cc1`, the Potency is reported as “inactive”.
For `C[C@@H](Oc1ccc2[nH]nc(C=Cc3cnn(CCO)c3)c2c1)c1c(Cl)cncc1Cl`, the Potency was “inactive”.
In the case of `NC(=O)c1ncn([C@@H]2O[C@H](CO)[C@@H](O)[C@@H]2O)c1N`, the Potency is reported as “inactive”.
In the case of `CC(C)(O)Cn1c(NC(=O)c2ccc(-c3cn[nH]c3)s2)nc2cc(CN3CCOCC3)ccc21`, the Potency is reported as 1870 nM (active).
In the case of `O=C(c1ccc(F)cc1)N1CCC[C@H](c2nc(-c3ccc(F)cc3)no2)C1`, the Potency is reported as “inactive”.
With `CC(=O)OCC(=O)[C@@]12N=C(C)O[C@H]1C[C@H]1[C@@H]3CCC4=CC(=O)C=C[C@]4(C)[C@@H]3[C@@H](O)C[C@@]12C` the Potency was “inactive”.
In the case of `COc1cc2c(cc1OC)[C@@H]1C(=O)c3ccc4c(c3O[C@@H]1CO2)C=CC(C)(C)O4`, the Potency is reported as “inactive”.
With `CCc1ccc(C(=O)Nc2cc(CN3CCN(C)CC3)cc(C(F)(F)F)c2)cc1C#Cc1cnc2ccnn2c1` the Potency was 23500 nM (active).
For `CCN(C(=O)c1c(O)c2c(Cl)cccc2n(C)c1=O)c1ccccc1`, the Potency was “inactive”.
In the case of `OCCN1C[C@H](O)[C@@H](O)[C@H](O)[C@@H]1CO`, the Potency is reported as “inactive”.
For `CN1C(C(=O)Nc2ccccn2)=C(O)c2sc(Cl)cc2S1(=O)=O`, the Potency was “inactive”.
In the case of `C[C@@]12C[C@@]3(O)O[C@@H](O1)[C@]1(COC(=O)c4ccccc4)[C@@H]3C[C@@]12O[C@@H]1O[C@H](CO)[C@@H](O)[C@H](O)[C@@H]1O`, the Potency is reported as “inactive”.
With `C=C1C[C@@]2(O)O[C@@]3(C[C@H]2C(C)C)[C@H](C)CC[C@H]13` the Potency was “inactive”.
With `CC(=O)OC[C@@H]1O[C@@H](n2ccc(=O)[nH]c2=O)[C@H](OC(C)=O)[C@H]1OC(C)=O` the Potency was “inactive”.
For `CC(C)OC(=O)[C@H](C)N[P@](=O)(OC[C@H]1O[C@@H](n2ccc(=O)[nH]c2=O)[C@](C)(F)[C@H]1O)Oc1ccccc1`, the Potency was “inactive”.
For `CC(=O)O[C@@]12CO[C@H]1C[C@H](O)[C@@]1(C)C(=O)[C@H](O)C3=C(C)[C@@H](OC(=O)C(O)[C@@H](NC(=O)OC(C)(C)C)c4ccccc4)C[C@@](O)([C@@H](OC(=O)c4ccccc4)[C@@H]21)C3(C)C` (stereo not given in full), the Potency was “inactive”.
For `O=C(O)C[C@H](O)C[C@H](O)C=Cc1c(C2CC2)nc2ccccc2c1-c1ccc(F)cc1`, the Potency was 9350 nM (active).
